Measured values from PubChem BioAssay (NCATS).
Results filed as inconclusive are left out. Activity calls are given as the source filed them. The call rests on the fitted dose curve; in most records, active means well fitted curve in the direction sought with a large enough effect; inconclusive means small, poorly fitted or top-dose-only effect, or another doubt; inactive means no such curve, though single readings can be large; an effect the other way counts as inactive or inconclusive.

Columns and labels:
[1] = Quantitative High-Throughput drug screen in 47 multiple myeloma cell lines against the NCATS MIPE library collection: KHM11_PLB cell viability assay (AID 1918962); further: nearly all actives have a fitted effect of over 35% in size
Method in brief: (§1)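 qHTS of the MIPE 4.0 collection: 500 myeloma cells/well, 48 h drug exposure at 37C in 5% CO2, then CellTiter-Glo for 5 min at room temperature before luminescence reading.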

[2] = Quantitative High-Throughput drug screen in 47 multiple myeloma cell lines against the NCATS MIPE library collection: JIM3_ECACC cell viability assay (AID 1918963; further: nearly all actives have a fitted effect of over 35% in size)
Method in brief: as §1

[3] = Quantitative High-Throughput drug screen in 47 multiple myeloma cell lines against the NCATS MIPE library collection: JIM1_ECACC cell viability assay (AID 1918964)
Method in brief: (§2)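 Primary qHTS used for cherry-picking: cells at 500/well, library compounds for 48 h (37C, 5% CO2), luminescent ATP assay.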

[4] = Quantitative High-Throughput drug screen in 47 multiple myeloma cell lines against the NCATS MIPE library collection: INA6_PLB cell viability assay (AID 1918965; further: nearly all actives have a fitted effect of over 55% in size)
Method in brief: (§3)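 Luminescent ATP measurement with CellTiter-Glo gives viability, scaled between DMSO-only wells (100%) and media-only wells (0%). Cells, 500 per well, faced library compounds for 48 hours at 37C.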

[5] = Quantitative High-Throughput drug screen in 47 multiple myeloma cell lines against the NCATS MIPE library collection: JJN3_DSMZ cell viability assay (AID 1918966; further: nearly all actives have a fitted effect of over 50% in size)
Method in brief: as §2

[6] = Quantitative High-Throughput drug screen in 47 multiple myeloma cell lines against the NCATS MIPE library collection: KMS27_JCRB cell viability assay (AID 1918970); further: nearly all actives have a fitted effect of over 30% in size
Method in brief: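 Each line is seeded at 500 cells per well and treated with library compounds for 48 hours under 37 °C, 5% CO2. CellTiter-Glo is then added for 5 min at room temperature before median relative luminescence is recorded.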

[7] = Quantitative High-Throughput drug screen in 47 multiple myeloma cell lines against the NCATS MIPE library collection: KMS12BM_JCRB cell viability assay (AID 1918971); further: nearly all actives have a fitted effect of over 35% in size
Method in brief: (§4)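 Myeloma cells (500 per well) were exposed to MIPE 4.0 compounds by pin transfer and incubated 48 hours at 37C, 5% CO2. Viability was read as ATP by CellTiter-Glo luminescence, normalised to DMSO (100%) and media-only (0%) wells.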

[8] = Quantitative High-Throughput drug screen in 47 multiple myeloma cell lines against the NCATS MIPE library collection: KMS12PE_JCRB cell viability assay (AID 1918972); further: nearly all actives have a fitted effect of over 30% in size
Method in brief: as §3

[9] = Quantitative High-Throughput drug screen in 47 multiple myeloma cell lines against the NCATS MIPE library collection: KMS20_JCRB cell viability assay (AID 1918973); further: nearly all actives have a fitted effect of over 45% in size
Method in brief: as §2

[10] = Quantitative High-Throughput drug screen in 47 multiple myeloma cell lines against the NCATS MIPE library collection: KMS26_JCRB cell viability assay (AID 1918975); further: nearly all actives have a fitted effect of over 45% in size
Method in brief: as §4

[11] = Quantitative High-Throughput drug screen in 47 multiple myeloma cell lines against the NCATS MIPE library collection: MMM1_PLB cell viability assay (AID 1918976); further: nearly all actives have a fitted effect of over 35% in size
Method in brief: (§5)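 qHTS format: cells plated (500/well), pin-dosed with MIPE 4.0 compounds, kept 48 h at 37 °C. Readout was CellTiter-Glo luminescence, median RLU.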

[12] = Quantitative High-Throughput drug screen in 47 multiple myeloma cell lines against the NCATS MIPE library collection: MOLP8_DSMZ cell viability assay (AID 1918977); further: nearly all actives have a fitted effect of over 45% in size
Method in brief: as §5

[13] = Quantitative High-Throughput drug screen in 47 multiple myeloma cell lines against the NCATS MIPE library collection: NCIH929_DSMZ cell viability assay (AID 1918978); further: nearly all actives have a fitted effect of over 35% in size
Method in brief: as §5

[14] = Quantitative High-Throughput drug screen in 47 multiple myeloma cell lines against the NCATS MIPE library collection: OCIMY1_PLB cell viability assay (AID 1918979); further: nearly all actives have a fitted effect of over 35% in size
Method in brief: as §5

[15] = Quantitative High-Throughput drug screen in 47 multiple myeloma cell lines against the NCATS MIPE library collection: MM1S_ATCC cell viability assay (AID 1918980); further: nearly all actives have a fitted effect of over 45% in size
Method in brief: as §5

[16] = Quantitative High-Throughput drug screen in 47 multiple myeloma cell lines against the NCATS MIPE library collection: MM1R_ATCC cell viability assay (AID 1918981); further: nearly all actives have a fitted effect of over 35% in size
Method in brief: as §5

[17] = Quantitative High-Throughput drug screen in 47 multiple myeloma cell lines against the NCATS MIPE library collection: LP1_DSMZ cell viability assay (AID 1918982); further: nearly all actives have a fitted effect of over 35% in size
Method in brief: as §5

[18] = Quantitative High-Throughput drug screen in 47 multiple myeloma cell lines against the NCATS MIPE library collection: H1112_PLB cell viability assay (AID 1918967; further: nearly all actives have a fitted effect of over 30% in size)
Method in brief: as §2

[19] = Quantitative High-Throughput drug screen in 47 multiple myeloma cell lines against the NCATS MIPE library collection: Karpas25_ECACC cell viability assay (AID 1918968; further: nearly all actives have a fitted effect of over 35% in size)
Method in brief: as §2

[20] = Quantitative High-Throughput drug screen in 47 multiple myeloma cell lines against the NCATS MIPE library collection: KMS21BM_JCRB cell viability assay (AID 1918974); conditions: ATP luminescence, 48 h; viability: at 45.8 µM (top of the series) unless noted
Method in brief: as §2
Potency means the concentration at half of the fitted maximal effect.

Compound	Potency [1]	Potency [2]	Potency [3]	Potency [4]	Potency [5]	Potency [6]	Potency [7]	Potency [8]	Potency [9]	Potency [10]	Potency [11]	Potency [12]	Potency [13]	Potency [14]	Potency [15]	Potency [16]	Potency [17]	Potency [18]	Potency [19]	Potency [20]
CC(NCc1ccc2c(c1)nc(NC(=O)c1ccc(-c3cn[nH]c3)s1)n2CC(C)(C)O)C(C)(C)C (stereo unspecified)	93.5 nM (active)	209 nM (active)	46.9 nM (active)	83.3 nM (active)	264 nM (active)	83.3 nM (active)	1050 nM (active)	264 nM (active)	235 nM (active)	743 nM (active)	118 nM (active)	209 nM (active)	235 nM (active)	1050 nM (active)	332 nM (active)	469 nM (active)	469 nM (active)			
Nc1ccccc1NC(=O)c1ccc(CNC(=O)OCc2cccnc2)cc1	4180 nM (active)	2960 nM (active)	1480 nM (active)	418 nM (active)		526 nM (active)		743 nM (active)	526 nM (active)	4690 nM (active)	4690 nM (active)	1480 nM (active)	1320 nM (active)	4690 nM (active)	935 nM (active)	833 nM (active)	1660 nM (active)	2350 nM (active)	833 nM (active)	469 nM (active)
CC(C)c1ccccc1Cc1cc(C(=O)Nc2ccc(S(=O)(=O)c3ccccc3C(C)(C)C)cc2)c(O)c(O)c1O	7430 nM (active)	4180 nM (active)	inactive		14800 nM (active)	inactive	3720 nM (active)	inactive	9350 nM (active)	9350 nM (active)	18700 nM (active)	13200 nM (active)	7430 nM (active)	23500 nM (active)	11800 nM (active)	10500 nM (active)		6620 nM (active)	3720 nM (active)	
CNC(=O)CN1CCC(Oc2cc3c(Nc4cccc(Cl)c4F)ncnc3cc2OC)CC1	37.2 nM (active)	33.2 nM (active)	1 nM (active)	23.5 nM (active)		1 nM (active)	18.7 nM (active)	10.5 nM (active)	41.8 nM (active)				59 nM (active)		10.5 nM (active)				18.7 nM (active)	
COc1ccc(F)c(F)c1C(=O)c1cnc(NC2CCN(S(C)(=O)=O)CC2)nc1N	1870 nM (active)	1870 nM (active)	1180 nM (active)		1320 nM (active)	1320 nM (active)	1180 nM (active)	1870 nM (active)	2090 nM (active)	2640 nM (active)	2640 nM (active)	1320 nM (active)	1870 nM (active)	3720 nM (active)	1660 nM (active)	2090 nM (active)	2960 nM (active)	1870 nM (active)	1180 nM (active)	296 nM (active)
COc1ccc2c(c1)CC[C@@H](CN(C)CC(=O)O)[C@H]2c1ccccc1	662 nM (active)	1660 nM (active)	372 nM (active)	2960 nM (active)	10500 nM (active)		2090 nM (active)	1050 nM (active)		1870 nM (active)	14800 nM (active)		5260 nM (active)		9350 nM (active)	3720 nM (active)				5260 nM (active)
Cn1c2ccccc2c2c3c(c4c5ccccc5n(CCC#N)c4c21)CNC3=O	833 nM (active)	6620 nM (active)	526 nM (active)	83.3 nM (active)	3320 nM (active)		16600 nM (active)	2350 nM (active)	1480 nM (active)	14800 nM (active)	10500 nM (active)	10500 nM (active)	1870 nM (active)	14800 nM (active)	2090 nM (active)		14800 nM (active)	2090 nM (active)		
Cc1c(CN2CCN(S(C)(=O)=O)CC2)sc2c(N3CCOCC3)nc(-c3cnc(N)nc3)nc12	33.2 nM (active)	66.2 nM (active)	18.7 nM (active)	264 nM (active)	46.9 nM (active)		13.2 nM (active)		37.2 nM (active)	187 nM (active)	23.5 nM (active)		5.3 nM (active)	41.8 nM (active)	13.2 nM (active)				18.7 nM (active)	
CN(C)Cc1c(C(=O)NCCOc2ccc(C(=O)NO)cc2)oc2ccccc12	1870 nM (active)	2960 nM (active)	418 nM (active)		833 nM (active)	264 nM (active)	469 nM (active)	418 nM (active)	372 nM (active)	1050 nM (active)	590 nM (active)		1050 nM (active)	1660 nM (active)	469 nM (active)	469 nM (active)		1870 nM (active)	662 nM (active)	46.9 nM (active)
